In test [1] the test system is Vero E6 infected with SARS-CoV-2. Briefly: morphology score (similarity to uninfected cells); higher = more like uninfected cells. Particulars: 24 h.
Test [2] has the same test system. Briefly: SARS-CoV-2 infection rate relative to infected DMSO; higher = more infection, active = 60 or less. Particulars: 24 h.

`O=C(O)C1=CCCN(CCOC(c2ccc(C(F)(F)F)cc2)c2ccc(C(F)(F)F)cc2)C1` (10 µM) had a morphology score in test [1] of 0.0171. Also, in test [2], the SARS-CoV-2 infection rate was 103% (inactive).
`O=C1[O][SbH]23[O]C(=O)C([O]2)C2[O][SbH]4([O]C(=O)C([O]4)C1[O]3)[O]C2=O` [antimonyl] (10 µM) displayed a morphology score in test [1] of 0.138. The SARS-CoV-2 infection rate in test [2] is 99.5% (inactive).
The compound `CCS(=O)(=O)N(C)[C@@H]1c2cc(C#N)ccc2OC(C)(C)[C@H]1O.CCS(=O)(=O)N(C)[C@H]1c2cc(C#N)ccc2OC(C)(C)[C@@H]1O` (racemic) [chromanol-(+/-)] (10 µM) registered a morphology score in test [1] of 0.241. In test [2], the SARS-CoV-2 infection rate is 98.5% (inactive).
The compound `CCNCCS(=O)(=O)NC[C@@]1(c2ccccc2)SC(NC(=O)C(C)(C)C)=NN1C(=O)C(C)(C)C` [litronesib] (10 µM) registered a morphology score in test [1] of -0.218. In addition, the SARS-CoV-2 infection rate in test [2] is 100% (inactive).
In the case of `Cc1ccc(NC(=O)c2ccc(CN3CCN(C)CC3)cc2)cc1Nc1nccc(-c2cccnc2)n1` [imatinib] (10 µM), the morphology score in test [1] was determined as 0.738. The SARS-CoV-2 infection rate in test [2] is 37% (active).
For `O=C(CCCCCCCn1cc(-c2cccnc2)nn1)Nc1ccccc1-c1ccccc1` (0.833333 µM), in that order: -0.143 and 114% (inactive).
Compound `COc1cccc(CN(C(=O)CC(C)(C)C)[C@H]2C[C@@H](C(=O)N3CCNCC3)N(Cc3ccc4c(c3)OCO4)C2)c1` (10 µM) returned a morphology score in test [1] of 0.0543. Further, in test [2], the SARS-CoV-2 infection rate is 102% (inactive).
In the case of `Cc1cc(-c2ccc(/N=N/c3ccc4c(S(=O)(=O)O)cc(S(=O)(=O)O)c(N)c4c3O)c(C)c2)ccc1/N=N/c1ccc2c(S(=O)(=O)O)cc(S(=O)(=O)O)c(N)c2c1O` [evans-blue] (0.833333 µM), the morphology score in test [1] was -0.0473. For the same compound, the SARS-CoV-2 infection rate in test [2] is 110% (inactive).
With `CC1=C(/C=C/C(C)=C/C=C/C(C)=C/C(=O)O)C(C)(C)CCC1` [tretinoin] (10 µM), the morphology score in test [1] is -0.0366. The SARS-CoV-2 infection rate in test [2] is 104% (inactive).
In test [1], `COc1nccc(-c2c(-c3ccc(F)cc3)ncn2[C@H]2CC[C@H](O)CC2)n1` (10 µM) gave a morphology score of 0.396. Further, the SARS-CoV-2 infection rate in test [2] is 85% (inactive).
For `CC(=O)NCCC(=O)N[C@@H](Cc1c[nH]cn1)C(=O)O` [N-acetylcarnosine] (10 µM), the morphology score in test [1] is -0.122. In test [2], the SARS-CoV-2 infection rate was 116% (inactive).
In the case of `CNC(=O)c1cc(Oc2ccc(NC(=O)Nc3ccc(Cl)c(C(F)(F)F)c3)cc2)ccn1` [sorafenib] (0.833333 µM), the morphology score in test [1] is -0.246. Also, the SARS-CoV-2 infection rate in test [2] was 118% (inactive).
The compound `Cc1cn([C@H]2C=C[C@@H](CO)O2)c(=O)[nH]c1=O` [stavudine] (10 µM) came in with a morphology score in test [1] of 0.031. Further, the SARS-CoV-2 infection rate in test [2] was 106% (inactive).
The compound `CC(O)(P(=O)(O)O)P(=O)(O)O` [etidronic-acid] (10 µM) returned a morphology score in test [1] of 0.115. The SARS-CoV-2 infection rate in test [2] is 103% (inactive).
For `CCCc1nc(C(C)(C)O)c(C(=O)O)n1Cc1ccc(-c2ccccc2-c2nnn[nH]2)cc1` [olmesartan] (10 µM), in that order: 0.0191 and 102% (inactive).
In turn, `COc1nccnc1NS(=O)(=O)c1ccc(N)cc1` [sulfametopyrazine] (10 µM) had a morphology score in test [1] of -0.162. For the same compound, the SARS-CoV-2 infection rate in test [2] was 112% (inactive).
For `c1cc(CN2CCCCC2)cc(OCCCNc2nc3ccccc3s2)c1` [zolantidine] (10 µM), in that order: 0.67 and 44% (active).
In turn, `CC(=O)OCC(=O)[C@@]1(O)[C@@H](C)C[C@H]2[C@@H]3CCC4=CC(=O)C=C[C@]4(C)[C@@]3(F)[C@@H](O)C[C@@]21C` [betamethasone-acetate] (10 µM) showed a morphology score in test [1] of -0.021. Besides, the SARS-CoV-2 infection rate in test [2] was 114% (inactive).
For `CC(=O)Oc1ccc(C(c2ccc(OC(C)=O)cc2)c2ccccn2)cc1` [bisacodyl] (10 µM), in that order: 0.261 and 85.5% (inactive).
For `CC1=C(C(=O)O)N2C(=O)[C@@H](NC(=O)[C@H](N)C3=CCC=CC3)[C@H]2SC1` [cephradine] (10 µM), in that order: 0.0689 and 106% (inactive).
In test [1], `COc1cc2nccc(Oc3ccc(NC(=O)Nc4ccc(F)cc4F)c(F)c3)c2cc1OC` (10 µM) showed a morphology score of 0.12. The SARS-CoV-2 infection rate in test [2] is 111% (inactive).
`N[C@H]1CC[C@H](N[C@@H]2C[C@H]2c2ccccc2)CC1` (10 µM) had a morphology score in test [1] of 0.432. The SARS-CoV-2 infection rate in test [2] was 79.5% (inactive).
For `O=C(O)c1ccc2nc(-c3cc(Cl)cc(Cl)c3)oc2c1` [tafamidis-meglumine] (10 µM), the morphology score in test [1] was determined as 0.242. Besides, the SARS-CoV-2 infection rate in test [2] was 90.5% (inactive).
`CN1[C@@H]2CC[C@H]1C[C@@H](OC(=O)N1Cc3ccccc3NC1=O)C2` (10 µM) registered a morphology score in test [1] of 0.0635. In addition, the SARS-CoV-2 infection rate in test [2] is 108% (inactive).
The compound `Nc1nc2ccc(Cl)cc2c2nc(-c3ccco3)nn12` (10 µM) yielded a morphology score in test [1] of 0.125. For the same compound, the SARS-CoV-2 infection rate in test [2] was 108% (inactive).
On to `COc1cc(C)c(/C=C/C(C)=C/C=C/C(C)=C/C(=O)O)c(C)c1C` [acitretin] (10 µM), for which the morphology score in test [1] was -0.0971. Further, in test [2], the SARS-CoV-2 infection rate was 116% (inactive).

Values taken from the supplement of paper PMC13380429.
